Experimental data taken from PubChem BioAssay (NCATS).
Records with an inconclusive call do not appear. A call without a number means that no potency is given here. Active and inactive are the calls of the source. Unless noted, calls follow the shape of the dose curve; as a rule, active = well fitted inhibition curve with a large enough effect; inconclusive = small, poorly fitted or top-dose-only effect; inactive = no such curve, though single readings can be large or run the other way.

Experiments:
[1] = biological target: Aldehyde dehydrogenase, mitochondrial (Homo sapiens) (UniProt P05091); test: qHTS for Inhibitors of the Aldehyde Dehydrogenase Family (ALDH2) Confirmatory screens (AID 2061303; active = well fitted inhibition curve with a large enough effect; title and protocol of this record describe different tests; also: nearly all actives have a fitted effect of over 45% in size; also: potency is read from the fitted curve at half-maximal effect); details: ALDH inhibition qHTS; series mostly up to 45.4 µM
[2] = qHTS for Inhibitors of the Aldehyde Dehydrogenase Family (ALDH1A2, ALDH1A3, ALDH2, ALDH3A1) (AID 2061307); details: ALDH inhibition qHTS; series mostly up to 50.3 µM; also: nearly all actives have a fitted effect of over 50% in size; as to potency: test system not described further here; potency is read from the fitted curve at half-maximal effect
[3] = biological target: Retinaldehyde dehydrogenase 3 (Homo sapiens) (UniProt P47895); test: qHTS for Inhibitors of the Aldehyde Dehydrogenase Family (ALDH1A3) Confirmatory screens (AID 2061311); details: ALDH inhibition qHTS; series mostly up to 46 µM; also: nearly all actives have a fitted effect of over 60% in size; also: potency is read from the fitted curve at half-maximal effect
[4] = biological target: Retinal dehydrogenase 2 (Homo sapiens) (UniProt O94788); test: qHTS for Inhibitors of the Aldehyde Dehydrogenase Family (ALDH1A2) Confirmation screens (AID 2061314); details: ALDH1A2 enzyme inhibition qHTS confirmation; series mostly up to 45.9 µM; also: nearly all actives have a fitted effect of over 65% in size; also: potency is read from the fitted curve at half-maximal effect
[5] = biological target: Retinaldehyde dehydrogenase 3 (Homo sapiens) (UniProt P47895); test: qHTS for Inhibitors of the Aldehyde Dehydrogenase Family (ALDH1A3) Primary screen (AID 2061315); details: ALDH inhibition qHTS; series mostly up to 56 µM
[6] = biological target: Aldehyde dehydrogenase 1A1 (Homo sapiens) (UniProt P00352); test: qHTS for Inhibitors of the Aldehyde Dehydrogenase Family (ALDH1A1) Confirmatory screens (AID 2061316); details: ALDH inhibition qHTS; series mostly up to 47.3 µM; also: nearly all actives have a fitted effect of over 65% in size; also: potency is read from the fitted curve at half-maximal effect

## N#Cc1c(-c2ccc(C(=O)c3ccc(O)cc3)cc2)no[n+]1[O-]
[1]
  Potency: 10 µM (active)
[2]
  Potency: 11.3 µM (active)
[3]
  Potency: 15.8 µM (active)
[4]
  Potency: 0.712 µM (active)
[5]
  Potency: inactive
[6]
  Potency: 12.7 µM (active)

## Cc1ccc2c(c1)-c1c(cnn1CC(=O)N1CCN(c3cccc(C(F)(F)F)c3)CC1)CO2
[1]
  Potency: inactive
[2]
  Potency: 10 µM (active)
[3]
  Potency: inactive
[4]
  Potency: inactive
[6]
  Potency: inactive

## Cc1ccc2nc3sc(C(=O)NCCN4CCOCC4)cc3cc2c1
[1]
  Potency: inactive
[2]
  Potency: inactive
[3]
  Potency: inactive
[4]
  Potency: inactive
[5]
  Potency: inactive
[6]
  Potency: inactive

## NC(=O)C1CCN(c2nccc(-c3ccc4c(c3)OCCO4)n2)CC1
[1]
  Potency: 5.65 µM (active)
[2]
  Potency: 7.98 µM (active)
[3]
  Potency: 14.1 µM (active)
[4]
  Potency: 14.2 µM (active)
[5]
  Potency: inactive
[6]
  Potency: 0.798 µM (active)

## O=C(CN1C(=O)N/C(=C\c2cccn2-c2cccc(C(=O)O)c2)C1=O)Nc1ccc(F)cc1
[1]
  Potency: inactive
[2]
  Potency: inactive
[3]
  Potency: inactive
[4]
  Potency: inactive
[5]
  Potency: inactive

## O=c1c2ccccc2nc2sc(Nc3ccc(Sc4ccccc4)cc3)nn12
[1]
  Potency: inactive
[2]
  Potency: 12.6 µM (active)
[4]
  Potency: 4 µM (active)
[5]
  Potency: inactive

## Cc1ccc(CSc2ccc3nnc(CCNS(=O)(=O)c4ccc(C)cc4)n3n2)cc1
[1]
  Potency: inactive
[2]
  Potency: inactive
[4]
  Potency: inactive

## O=C(NCc1ccc(F)c(F)c1)c1ccc2nnc(-c3cccc(C(F)(F)F)c3)n2c1
[1]
  Potency: inactive
[2]
  Potency: 8.91 µM (active)
[3]
  Potency: inactive
[4]
  Potency: inactive
[6]
  Potency: inactive

## COc1cc(NC(=S)N2CCN(c3cccc(C(F)(F)F)c3)CC2)nc2ccccc12
[1]
  Potency: 25.1 µM (active)
[2]
  Potency: inactive
[4]
  Potency: 7.94 µM (active)
[5]
  Potency: inactive

## CC(C)(C)OC(=O)N1CCN(c2ccc(NCc3cnc(-c4ccc(C#N)cc4)s3)cc2)CC1
[1]
  Potency: 1.79 µM (active)
[2]
  Potency: 2.83 µM (active)
[4]
  Potency: inactive
[5]
  Potency: inactive
[6]
  Potency: 11.3 µM (active)

## COc1cccc(-c2nc(SCc3ccc(C)cc3)n3[nH]c(=O)cc3n2)c1
[1]
  Potency: inactive
[2]
  Potency: inactive
[3]
  Potency: 7.08 µM (active)
[4]
  Potency: inactive
[6]
  Potency: inactive

## COc1cccc(-c2ccc(CNc3ccc(N4CCN(C(=O)OC(C)(C)C)CC4)cc3)o2)c1
[1]
  Potency: 11.3 µM (active)
[2]
  Potency: 14.2 µM (active)
[3]
  Potency: inactive
[5]
  Potency: inactive

## Cc1ccc(CCNc2ncnc3onc(-c4ccc(Cl)cc4)c23)cc1
[1]
  Potency: inactive
[2]
  Potency: inactive
[3]
  Potency: 4.47 µM (active)
[4]
  Potency: inactive
[6]
  Potency: inactive

## O=Cc1ccc(-c2ccc3ncnc(NCc4cccs4)c3c2)o1
[1]
  Potency: 11.3 µM (active)
[2]
  Potency: inactive
[4]
  Potency: inactive
[5]
  Potency: inactive

## COc1ccc(-c2nc3cccc(OC)c3c(=O)n2Cc2ccccc2)cc1COc1ccc(NC(C)=O)cc1
[1]
  Potency: 28.2 µM (active)
[2]
  Potency: 2.01 µM (active)
[3]
  Potency: 25.1 µM (active)
[6]
  Potency: 12.7 µM (active)

## O=C(Nc1cccc(C(F)(F)F)c1)c1cccc(C(=O)Nc2cccc(C(F)(F)F)c2)c1
[1]
  Potency: inactive
[2]
  Potency: inactive
[3]
  Potency: inactive
[6]
  Potency: inactive

## O=S(=O)(NCCc1nnc2ccc(SCc3ccc(C(F)(F)F)cc3)nn12)c1ccccc1
[1]
  Potency: inactive
[2]
  Potency: inactive
[3]
  Potency: 25.1 µM (active)
[4]
  Potency: inactive
[6]
  Potency: inactive

## COc1ccc(-c2nc(CNS(=O)(=O)c3ccc(F)cc3)cs2)cc1
[1]
  Potency: 11.2 µM (active)
[2]
  Potency: inactive
[3]
  Potency: inactive
[6]
  Potency: inactive

## COc1ccc(Nc2ncc(C(=O)N3CCN(c4ccc(F)cc4)CC3)c3ccccc23)cc1
[1]
  Potency: inactive
[2]
  Potency: 15.8 µM (active)
[3]
  Potency: inactive
[4]
  Potency: inactive
[6]
  Potency: inactive

## COc1cccc(-c2cc(C(=O)NCC(F)F)c3cnn(C)c3n2)c1
[1]
  Potency: inactive
[2]
  Potency: inactive
[3]
  Potency: 5.01 µM (active)
[6]
  Potency: inactive

## CCc1ccc(-n2c(=O)c3cccnc3n2CC(=O)Nc2cc(F)ccc2F)cc1
[1]
  Potency: inactive
[2]
  Potency: inactive
[4]
  Potency: inactive

## N#Cc1ccc(-c2ccc(CNc3ccc(N4CCOCC4)cc3)o2)cc1
[1]
  Potency: 0.04 µM (active)
[2]
  Potency: 0.565 µM (active)
[3]
  Potency: 15.9 µM (active)
[6]
  Potency: 7.98 µM (active)

## CC(=O)c1ccc(N2CCN(S(=O)(=O)c3ccc4c(c3)C(C)(C)C(=O)N4)CC2)cc1
[1]
  Potency: inactive
[2]
  Potency: inactive
[3]
  Potency: 5.01 µM (active)
[4]
  Potency: inactive
[6]
  Potency: inactive

## CCc1ccc(CN2CCC(C(=O)Nc3ccc(Oc4cccnc4)cc3)CC2)o1
[1]
  Potency: 5.01 µM (active)
[2]
  Potency: inactive
[3]
  Potency: inactive
[6]
  Potency: inactive

## COc1cccc(-c2ccc(CN3CCCC(NC(=O)Nc4ccccc4)C3)cc2)c1 (configuration not stated)
[1]
  Potency: inactive
[2]
  Potency: 12.6 µM (active)
[4]
  Potency: inactive

## COc1ccccc1-c1cc(C(=O)NCc2ccc(C(F)(F)F)cc2)c2cnn(C)c2n1
[1]
  Potency: inactive
[2]
  Potency: inactive
[3]
  Potency: 7.08 µM (active)
[4]
  Potency: inactive
[6]
  Potency: inactive
